Reference: PubChem BioAssay
A number with no mark means an inactive call. The rule behind the calls is not given here.

molecular target: Pantothenate synthetase (Mycobacterium tuberculosis (strain ATCC 25618 / H37Rv)) (UniProt P9WIL5); experiment: Recombinant Mtb pantothenate synthetase (PanC) inhibitors, coupled enzyme, confirmatory (AID 375); conditions: coupled enzyme assay; at 10 µM, stronger effect = higher value;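 note: 0% = full reaction with vehicle and 100% = no enzyme background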
Sequence (P9WIL5 whole entry, looked up): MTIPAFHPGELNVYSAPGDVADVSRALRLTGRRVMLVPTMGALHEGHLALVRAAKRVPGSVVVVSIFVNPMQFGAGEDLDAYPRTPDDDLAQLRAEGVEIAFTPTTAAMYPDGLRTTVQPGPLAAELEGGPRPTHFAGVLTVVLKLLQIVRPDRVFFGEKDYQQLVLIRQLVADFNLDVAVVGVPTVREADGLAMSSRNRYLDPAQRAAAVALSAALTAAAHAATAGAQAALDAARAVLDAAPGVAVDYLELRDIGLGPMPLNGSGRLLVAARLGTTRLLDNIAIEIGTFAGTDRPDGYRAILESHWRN

| Structure (SMILES) | inhibition [%] |
| --- | --- |
| CC1Cc2ccccc2N1NC(=O)c1ccc(Cl)c(S(N)(=O)=O)c1 (configuration not stated) | 0 |
| COCCSc1nnc(NC(=O)Cc2ccccc2OC)s1 | 4 |
| COC(=O)c1cc(Br)c(=O)n(-c2ccc(OC)cc2)c1 | 0 |
| COc1ccc(C(=O)N2CCN(C3CCC(c4ccccc4)CC3)CC2)cc1OC (configuration not stated) | 2 |
| COCCNC(=O)C(c1cccc(OC)c1)N(Cc1cccs1)C(=O)Cn1nnc2ccccc21 (configuration not stated) | 0 |
| CCOC(=O)c1c(-c2cccs2)csc1NC(=O)CCCC(=O)O | 0 |
| COc1ccc(-c2nnc(-c3ccc(N)cc3)o2)cc1 | 4 |
| Cc1ccccc1C1CC(c2ccccc2)Nc2ncnn21 (configuration not stated) | 12 |
| CC1CCN(C(=O)CCNS(=O)(=O)c2ccccc2)CC1 | 3 |
| COc1ccc(NC(=O)C2CCCN(S(=O)(=O)c3cccc4cccnc34)C2)cc1OC (configuration not stated) | 0 |
| N#CCc1c(C#N)c(N)nc(N2CCN(S(=O)(=O)c3ccccc3)CC2)c1C#N | 6 |
| N#Cc1nc(-c2cccs2)oc1NCc1ccc(Cl)cc1 | 0 |
| COCCCN(C(C)=O)c1nc(-c2ccccc2)cs1 | 0 |
| c1nc(NCC2(N3CCOCC3)CCCCC2)c2ccsc2n1 | 0 |
| COC(=O)c1ccc(-c2nn(C)c(=O)c3ccccc23)cc1 | 0 |
| CC1(C)NC(=O)N(CN2C(=O)NC(C)(C)C2=O)C1=O | 0 |
| O=C(CCN1C(=O)c2ccccc2C1=O)NCCN1CCOCC1 | 0 |
